Measurements from PubChem BioAssay (NCATS).
Inconclusive results are not listed. Activity calls are given as the source filed them. Calls follow the shape of the dose curve; as a rule, active = well fitted curve in the direction sought with a large enough effect; inconclusive = small, poorly fitted or top-dose-only effect, or another doubt; inactive = no such curve, though single readings can be large; an effect the other way counts as inactive or inconclusive.

Legend:
[1] = Quantitative High-Throughput drug screen in 47 multiple myeloma cell lines against the NCATS MIPE library collection: FR4_PLB cell viability assay (AID 1918924; also: nearly all actives have a fitted effect of over 35% in size; also: potency is read from the fitted curve at half-maximal effect)
Procedure, shortened: (§1)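 Myeloma cells (500 per well) were exposed to MIPE 4.0 compounds by pin transfer and incubated 48 hours at 37C, 5% CO2. Viability was read as ATP by CellTiter-Glo luminescence, normalised to DMSO (100%) and media-only (0%) wells.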

[2] = Quantitative High-Throughput drug screen in 47 multiple myeloma cell lines against the NCATS MIPE library collection: Delta47_JCRB cell viability assay (AID 1918925; also: nearly all actives have a fitted effect of over 45% in size; also: potency is read from the fitted curve at half-maximal effect)
Procedure, shortened: (§2)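 We plated 500 myeloma cells per well, pinned in MIPE 4.0 compounds, and incubated for 48 hours at 37C. ATP was then quantified with CellTiter-Glo, with DMSO and media-only wells defining 100% and 0%.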

[3] = Quantitative High-Throughput drug screen in 47 multiple myeloma cell lines against the NCATS MIPE library collection: EJM_DSMZ cell viability assay (AID 1918926; also: nearly all actives have a fitted effect of over 30% in size; also: potency is read from the fitted curve at half-maximal effect)
Procedure, shortened: as §2

[4] = Quantitative High-Throughput drug screen in 47 multiple myeloma cell lines against the NCATS MIPE library collection: AMO1_DSMZ cell viability assay (AID 1918927; also: nearly all actives have a fitted effect of over 30% in size; also: potency is read from the fitted curve at half-maximal effect)
Procedure, shortened: as §2

[5] = Quantitative High-Throughput drug screen in 47 multiple myeloma cell lines against the NCATS MIPE library collection: ARD_JJKsccE7 cell viability assay (AID 1918929; also: potency is read from the fitted curve at half-maximal effect)
Procedure, shortened: as §2

[6] = Quantitative High-Throughput drug screen in 47 multiple myeloma cell lines against the NCATS MIPE library collection: Karpas620_DSMZ cell viability assay (AID 1918959); also: nearly all actives have a fitted effect of over 30% in size; also: potency is read from the fitted curve at half-maximal effect
Procedure, shortened: as §1

[7] = Quantitative High-Throughput drug screen in 47 multiple myeloma cell lines against the NCATS MIPE library collection: KMM1_JCRB cell viability assay (AID 1918960); also: nearly all actives have a fitted effect of over 30% in size; also: potency is read from the fitted curve at half-maximal effect
Procedure, shortened: (§3)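 Each line was plated at 500 cells/well and treated 48 h with library drugs. Viability came from CellTiter-Glo luminescence relative to DMSO and cell-free medium controls.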

[8] = Quantitative High-Throughput drug screen in 47 multiple myeloma cell lines against the NCATS MIPE library collection: Karpas417_ECACC cell viability assay (AID 1918961); conditions: Karpas417 myeloma viability, CellTiter-Glo ATP luminescence, 48 h; viability (% of DMSO): at 45.8 µM (top of the series); also: potency is read from the fitted curve at half-maximal effect
Procedure, shortened: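 CellTiter-Glo ATP luminescence gave viability after 48 h compound treatment at 37C of 500 multiple myeloma cells per well. Normalisation used DMSO-only wells as 100% and media-only wells as 0% viability; primary qHTS of approved and investigational drugs.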

[9] = Quantitative High-Throughput drug screen in 47 multiple myeloma cell lines against the NCATS MIPE library collection: ARP1_JJKsccF8 cell viability assay (AID 1918928; also: nearly all actives have a fitted effect of over 40% in size; also: potency is read from the fitted curve at half-maximal effect)
Procedure, shortened: as §3

[10] = Primary redox qHTS assay for identification of artifact compounds. (AID 1845223)
Procedure, shortened: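 Redox-cycling detection via DTT (250 uM final) oxidation coupled to Amplex Red (25 uM)/HRP (250 mU/mL) in HBSS. 15 min preincubation plus 30 min after DTT, room temperature. Ex/Em 525/598 nm; 4-parameter Hill fit against DMSO and 10 uM DA3003.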

Measured: Potency

CCN1CCCC1CNC(=O)c1cc(S(N)(=O)=O)ccc1OC (centres undefined)
inactive: [1] | [2] | [3] | [4] | [5] | [6] | [7] | [8]

NCCCC(O)(P(=O)(O)O)P(=O)(O)O
inactive: [1] | [2] | [3] | [4] | [5] | [6] | [7] | [8]

Nc1[nH]c(=O)ncc1F
inactive: [1] | [2] | [3] | [5] | [6] | [7]
active: [4] 4.69 µM

CNCC[C@H](Oc1cccc2ccccc12)c1cccs1
active: [1] 3.72 µM | [2] 2.35 µM | [4] 26.4 µM | [9] 18.7 µM | [5] 23.5 µM | [6] 23.5 µM | [7] 26.4 µM

C[C@@H]1C[C@H]2[C@@H]3CCC4=CC(=O)C=C[C@]4(C)[C@@]3(Cl)[C@@H](O)C[C@]2(C)[C@@]1(OC(=O)c1ccco1)C(=O)CCl
active: [1] 26.4 µM | [2] 2.96 µM | [3] 4.69 µM | [4] 1.48 µM | [6] 16.6 µM | [8] 8.33 µM

CCOC(=O)c1ccc(OC(=O)CCCCCN=C(N)N)cc1
inactive: [1] | [2] | [3] | [4] | [9] | [6] | [7] | [8]

CCCCc1oc2ccc(NS(C)(=O)=O)cc2c1C(=O)c1ccc(OCCCN(CCCC)CCCC)cc1
inactive: [10]
active: [1] 16.6 µM | [2] 11.8 µM | [3] 16.6 µM | [5] 16.6 µM | [6] 20.9 µM | [7] 20.9 µM

Cc1cccc(N(C)C(=S)Oc2ccc3ccccc3c2)c1
inactive: [1] | [2] | [3] | [9] | [6]
active: [5] 20.9 µM

Nc1nc(F)nc2c1ncn2[C@@H]1O[C@H](CO)[C@@H](O)[C@@H]1O
inactive: [10]
active: [1] 0.187 µM | [2] 0.148 µM | [4] 0.372 µM | [5] 0.332 µM | [6] 0.296 µM | [7] 0.526 µM | [8] 0.0469 µM

CC(C(=O)O)c1ccc2c(c1)CC(=O)c1ccccc1S2 (centres undefined)
inactive: [10] | [1] | [2] | [9] | [7]
active: [8] 0.0209 µM

OCc1ccc(-c2nn(Cc3ccccc3)c3ccccc23)o1
inactive: [1] | [3] | [9] | [7]
active: [2] 20.9 µM

Cc1noc(NS(=O)(=O)c2ccc(N)cc2)c1C
inactive: [1] | [2] | [3] | [4] | [9] | [6] | [7] | [8]

COC(=O)Nc1nc2ccc(C(=O)c3ccccc3)cc2[nH]1
active: [1] 0.296 µM | [3] 4.69 µM | [9] 0.743 µM

Cn1c(=O)c2c(ncn2CC(O)CO)n(C)c1=O (centres undefined)
inactive: [1] | [3] | [4] | [9] | [6] | [7]

CCCOc1ccc(C(=O)OCCN(CC)CC)cc1N
inactive: [1] | [3] | [4] | [9] | [6] | [7]

CCOCC(O)COc1ccc(NC(=O)CC[S+](C)C)cc1 (centres undefined)
inactive: [1] | [2] | [9] | [6] | [7]

O=c1oc2c(O)c(O)cc3c(=O)oc4c(O)c(O)cc1c4c23
inactive: [1] | [2] | [6]

COc1nc(N)nc2c1ncn2[C@@H]1O[C@H](CO)[C@@H](O)[C@@H]1O
inactive: [1] | [2] | [4] | [6] | [7] | [8]

CC(C)(C)C(=O)OCOP(=O)(COCCn1cnc2c(N)ncnc21)OCOC(=O)C(C)(C)C
active: [1] 6.62 µM | [2] 0.0833 µM | [4] 0.105 µM | [9] 0.833 µM | [6] 16.6 µM | [7] 11.8 µM

CCN[C@H]1C[C@H](C)S(=O)(=O)c2sc(S(N)(=O)=O)cc21
inactive: [1] | [2] | [4] | [6] | [7]

COc1ncnc(NS(=O)(=O)c2ccc(N)cc2)c1OC
inactive: [1] | [3] | [4] | [5] | [6] | [8]

C1CCC(C(CC2CCCCN2)C2CCCCC2)CC1 (centres undefined)
active: [1] 11.8 µM | [3] 26.4 µM | [4] 18.7 µM | [9] 23.5 µM | [5] 26.4 µM | [6] 14.8 µM | [7] 14.8 µM | [8] 18.7 µM

COc1ccccc1OCC(O)COC(N)=O (centres undefined)
inactive: [1] | [2] | [9] | [5] | [6] | [7]

CCCN[C@H]1CCc2nc(N)sc2C1
inactive: [1] | [3]

O=C(O)CSCC(=O)NC1CCSC1=O (centres undefined)
inactive: [1] | [3] | [9] | [6]

CC1=CC(=O)c2ccccc2C1=O
active: [1] 26.4 µM | [3] 20.9 µM | [9] 16.6 µM | [6] 14.8 µM
inactive: [5] | [7]

CN(C)c1ccc(C(=C2C=CC(=[N+](C)C)C=C2)c2ccc(N(C)C)cc2)cc1
active: [1] 0.132 µM | [2] 0.0105 µM | [5] 0.526 µM

NS(=O)(=O)c1cc2c(cc1Cl)NC(C(Cl)Cl)NS2(=O)=O (centres undefined)
inactive: [1] | [3] | [4] | [6] | [7]
